From the supplement of paper PMC13380429

Each molecule was assayed on Vero E6 infected with SARS-CoV-2 (assay: inhibition of SARS-CoV-2 cytopathic effect; higher = more antiviral protection, active = above 15). Conditions: 1 nM; 48 h.

Structure (SMILES) | inhibition of SARS-CoV-2 cytopathic effect
O=c1ncn2nc(Sc3ccc(F)cc3F)ccc2c1-c1c(Cl)cccc1Cl | 1.28% (inactive)
COc1ccc(CCNCC(O)COc2cccc(C)c2)cc1OC (stereo not given) [bevantolol] | -3.29% (inactive)
C[C@@H](CN)CC(=O)O [3-methyl-GABA] | 0.49% (inactive)
Oc1cc(O)c2cc(O)c(-c3cc(O)c(O)c(O)c3)[o+]c2c1 [delphinidin] | -3.03% (inactive)
O=C(O)c1ccc(Nc2ncc3c(n2)-c2ccc(Cl)cc2C(c2c(F)cccc2F)=NC3)cc1 | -1.58% (inactive)

Same assay, conditions: 8.33 nM; 48 h

Structure (SMILES) | inhibition of SARS-CoV-2 cytopathic effect
Clc1cc(Cl)c(OCC#CI)cc1Cl [haloprogin] | -1.3% (inactive)
N#C[C@H](O[C@@H]1O[C@H](CO[C@@H]2O[C@H](CO)[C@@H](O)[C@H](O)[C@H]2O)[C@@H](O)[C@H](O)[C@H]1O)c1ccccc1 [amygdalin] | -1.9% (inactive)
CC(=O)SC[C@@H](C)C(=O)N1CCC[C@H]1C(=O)N[C@@H](Cc1ccccc1)C(=O)O [alacepril] | 0.59% (inactive)
Cc1ccc(-n2nc(C(C)(C)C)cc2NC(=O)NCc2cc(F)ccc2Oc2ccc3c(cnn3CCO)c2)cc1 [pexmetinib] | -3.1% (inactive)
CC(C)NCC(O)COc1cccc2[nH]c3ccccc3c12 (stereo not given) [carazolol] | -2.21% (inactive)
CCOC(=O)Nc1cc(-c2ccc(C)c(NS(C)(=O)=O)c2)nn2c(C)nnc12 [bromosporine] | -0.62% (inactive)
FC(F)(F)c1cc(CO[C@H]2CCCN[C@H]2c2ccccc2)cc(C(F)(F)F)c1 | -2.69% (inactive)
Cc1cc(Cl)ccc1OCCCC(=O)NO [droxinostat] | 1.04% (inactive)
CC1(C)[C@H](C(=O)O)N2C(=O)C[C@H]2S1(=O)=O [sulbactam] | 2.68% (inactive)
CCc1nn(CCO)c(CC)c1Oc1cc(C#N)cc(C#N)c1 [lersivirine] | 2.52% (inactive)
Cc1cc(=O)n(-c2ccccc2)[nH]1 [N-demethylantipyrine] | -3.23% (inactive)
C/C(=N\Nc1nnc2c(n1)[nH]c1c(C)cccc12)c1ccccn1 | -0.485% (inactive)
Cc1ccc(Cl)cc1N(CC(=O)Nc1c(F)cccc1F)S(C)(=O)=O | -2.01% (inactive)
O=C(O)C1(C(=O)O)CCC1.[NH2-].[NH2-].[Pt+2] [carboplatin] | 3.65% (inactive)
O=C(O)c1cc(N2N=C(C(F)(F)F)/C(=C/c3ccc(-c4ccccc4)o3)C2=O)ccc1Cl | 1.11% (inactive)
CCCCC(CC)CNC(=N)NC(=N)NCCCCCCNC(=N)NC(=N)NCC(CC)CCCC (stereo not given) [alexidine] | 4.36% (inactive)
C[C@H](Cc1ccc(O)c(O)c1)[C@@H](C)Cc1ccc(O)c(O)c1 [masoprocol] | 1.69% (inactive)
O=C1C=Cc2cc(Br)ccc2C1=O [bonaphthone] | 0.78% (inactive)
COc1ccc(C2CNC(=O)NC2)cc1O[C@H]1C[C@@H]2CC[C@H]1C2 [atizoram] | 1.37% (inactive)
Cc1ccc2cc(-c3c(C)ccc(C(=O)c4c(-c5ccccc5)n(C)n(-c5ccccc5)c4=O)c3N)ccc2n1 | -0.19% (inactive)

Structure (SMILES) | inhibition of SARS-CoV-2 cytopathic effect
O=C(Cc1ccc(Cl)c(Cl)c1)N1CCCC[C@@H]1CN1CCCC1 | 2.64% (inactive)
COc1ccc2cc3[n+](cc2c1OC)CCc1cc2c(cc1-3)OCO2 [berberine] | -10.1% (inactive)
Oc1nc(-c2ccc(C(F)(F)F)cc2)nc2c1CSCC2 | 2.98% (inactive)
NCC1(CC(=O)O)CCCCC1 [gabapentin] | 2.99% (inactive)
CCn1c(-c2nonc2N)nc2cncc(C(=O)N3CC[C@H](N)C3)c21 | 3.31% (inactive)
O=C1[O][SbH]23[O]C(=O)C([O]2)C2[O][SbH]4([O]C(=O)C([O]4)C1[O]3)[O]C2=O [antimonyl] | 0.38% (inactive)
COc1ccc(-c2nc(-c3ccc(-c4cccc(Cl)c4)o3)[nH]c2-c2ccc(OC)cc2)cc1 [neurodazine] | -0.31% (inactive)
O=C(O)C(Cc1ccccc1[N+](=O)[O-])=NNc1nc(-c2ccc(Cl)c(Cl)c2)cs1 | -0.65% (inactive)
C[N+]12CCCCC1CCC(=C(c1cccs1)c1cccs1)C2 (stereo not given) [tiquizium] | -0.22% (inactive)
O=C(O)CCCCC(CCSCc1ccccc1)SCc1ccccc1 (stereo not given) | 1.84% (inactive)
COC(=O)[C@H](c1ccccc1Cl)N1CCc2sccc2C1 [clopidogrel] | 0.66% (inactive)
CCCCC1=NC2(CCCC2)C(=O)N1Cc1ccc(-c2ccccc2-c2nnn[nH]2)cc1 [irbesartan] | -0.93% (inactive)
CCCCCCCCCCCCCCSCC(=O)O [tetradecylthioacetic-acid] | 0.01% (inactive)
COc1c(N2C[C@@H]3CCCN[C@@H]3C2)c(F)cc2c(=O)c(C(=O)O)cn(C3CC3)c12 [moxifloxacin] | 0.31% (inactive)
CC(C)(F)C[C@H](N[C@@H](c1ccc(-c2ccc(S(C)(=O)=O)cc2)cc1)C(F)(F)F)C(=O)NC1(C#N)CC1 [odanacatib] | -4.52% (inactive)
O=c1ncn2nc(Sc3ccc(F)cc3F)ccc2c1-c1c(Cl)cccc1Cl | -0.16% (inactive)
COc1ccc(CCNCC(O)COc2cccc(C)c2)cc1OC (stereo not given) [bevantolol] | -3.57% (inactive)
C[C@@H](CN)CC(=O)O [3-methyl-GABA] | 0.52% (inactive)
Oc1cc(O)c2cc(O)c(-c3cc(O)c(O)c(O)c3)[o+]c2c1 [delphinidin] | -3.65% (inactive)
O=C(O)c1ccc(Nc2ncc3c(n2)-c2ccc(Cl)cc2C(c2c(F)cccc2F)=NC3)cc1 | -1.02% (inactive)
